Measured values published in PubChem BioAssay (NCI).
This is part of a sample that, as a whole, favours compounds with a hit. Of some 79,000 tested, about 15% had one in any assay. Unmarked numbers belong to inactive results. Calls of active or inactive are those of the source. Cut-off read from the data, not from the text of the source: active = growth inhibition above about 70%; inactive = the rest.

What was measured:
[1] = NCI Yeast Anticancer Drug Screen. Data for the rad52 strain (AID 147);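 note: 0% = growth of vehicle-treated control cultures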; conditions: S. cerevisiae rad52 mutant growth inhibition, stronger effect = higher value
Outline: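 The repair-mutant yeast strain was incubated with compounds, then growth was read and inhibition derived relative to vehicle.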

[2] = NCI Yeast Anticancer Drug Screen. Data for the wt1 strain (AID 149);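 note: 0% = growth of vehicle-treated wt1 cultures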; conditions: S. cerevisiae wt1 strain (SPY 50644) growth inhibition, stronger effect = higher value
Outline: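 Readout: yeast growth inhibition, normalised to vehicle controls, in the wt1 strain exposed to test compounds.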

[3] = NCI Yeast Anticancer Drug Screen. Data for the rad50EPP+ strain (AID 151);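 note: 0% = growth of vehicle-treated control cultures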; conditions: S. cerevisiae rad50 mutant strain, stronger effect = higher value
Outline: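 Vehicle-normalised growth inhibition; rad50EPP+ yeast strain, altered in DNA damage repair, compound-treated.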

[4] = NCI Yeast Anticancer Drug Screen. Data for the rad50 strain (AID 155);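 note: 0% = growth of vehicle-only cultures of the same strain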; conditions: S. cerevisiae rad50 strain growth inhibition, stronger effect = higher value
Outline: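 Compounds were tested on a yeast strain with an engineered DNA damage repair alteration; the reported value is growth inhibition normalised to vehicle treatment.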

[5] = NCI Yeast Anticancer Drug Screen. Data for the mec2-1 strain (AID 157); conditions: S. cerevisiae mec2-1 strain, stronger effect = higher value
Outline: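 Mutant yeast (mec2-1) grown with compound; growth inhibition relative to vehicle control reported.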

[6] = NCI Yeast Anticancer Drug Screen. Data for the sgs1 mgt1 strain (AID 161);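 note: 0% = growth of cultures given vehicle only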; conditions: S. cerevisiae sgs1 mgt1 strain, stronger effect = higher value
Outline: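 Yeast cells carrying a defined DNA-repair defect were exposed to test compounds. Growth inhibition was measured relative to vehicle-treated controls.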

[7] = NCI Yeast Anticancer Drug Screen. Data for the CLN2oe strain (AID 163);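 note: 0% = growth of vehicle-only control cultures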; conditions: S. cerevisiae CLN2oe strain, stronger effect = higher value
Outline: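 Compounds are applied to yeast harbouring a defined cell-cycle control change; reduced growth compared with vehicle-treated controls gives the value.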

[8] = NCI Yeast Anticancer Drug Screen. Data for the cln2 rad14 strain (AID 165);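 note: 0% = growth equal to vehicle treated cultures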; conditions: S. cerevisiae cln2 rad14 strain, stronger effect = higher value
Outline: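 Readout is yeast growth inhibition versus vehicle-treated controls, using a strain with cln2 and rad14 alterations exposed to compound.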

[9] = NCI Yeast Anticancer Drug Screen. Data for the bub3 strain (AID 167); conditions: S. cerevisiae bub3 mutant strain, stronger effect = higher value
Outline: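 Growth of a checkpoint-deficient yeast mutant is measured after compound exposure. Values represent inhibition relative to vehicle.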

[10] = NCI Yeast Anticancer Drug Screen. Data for the wt2 strain (AID 169);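 note: 0% = growth of vehicle-treated yeast cultures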; conditions: S. cerevisiae wt2 strain growth inhibition, stronger effect = higher value
Outline: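 Against vehicle-treated controls, the growth of yeast exposed to each compound was compared, and the inhibition was recorded.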

[11] = NCI Yeast Anticancer Drug Screen. Data for the mlh1 strain (AID 171);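 note: 0% = growth of vehicle-treated control cultures of the same strain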; conditions: S. cerevisiae mlh1 strain growth inhibition, stronger effect = higher value
Outline: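 Measured: yeast growth. Reference: vehicle-treated controls. Organism: strain with a defined alteration affecting DNA damage repair or cell cycle control, treated with compound.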

[12] = NCI Yeast Anticancer Drug Screen. Data for the sgs1 strain (AID 173);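 note: 0% = growth of vehicle-only control cultures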; conditions: S. cerevisiae sgs1 mutant, stronger effect = higher value
Outline: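 Each compound was added to cultures of the altered yeast strain. Growth was recorded, and inhibition was derived by comparison with vehicle controls.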

[13] = NCI Yeast Anticancer Drug Screen. Data for the mlh1 rad18 strain (AID 175); conditions: S. cerevisiae mlh1 rad18 strain growth inhibition, stronger effect = higher value
Outline: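 Genetically defined yeast (DNA repair-deficient) exposed to compounds; growth inhibition determined relative to vehicle.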

[14] = NCI Yeast Anticancer Drug Screen. Data for the rad18 strain (AID 177); conditions: S. cerevisiae rad18 mutant growth inhibition, stronger effect = higher value
Outline: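 Vehicle-treated cultures served as the baseline for scoring compound-induced growth inhibition in DNA-repair-mutant yeast.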

[15] = at 5.0 µM (retest, dose inferred, filed as 0.5)
[16] = at 50.0 µM (retest, dose inferred, filed as 5.0)

Cc1cccc(/C=N/NC(=S)N(C)CCc2ccccn2)n1
growth inhibition ([1]; at 1.2 µM): 96% (active) | growth inhibition ([1]; at 3.7 µM): 98% (active) | growth inhibition ([1]; at 11.0 µM): 98% (active) | growth inhibition ([1]; at 33.0 µM): 99% (active) | growth inhibition ([1]; at 100.0 µM): 99% (active) | growth inhibition ([2]; at 1.2 µM): 90% (active) | growth inhibition ([2]; at 3.7 µM): 94% (active) | growth inhibition ([2]; at 11.0 µM): 98% (active) | growth inhibition ([2]; at 33.0 µM): 99% (active) | growth inhibition ([2]; at 100.0 µM): 99% (active) | growth inhibition ([3]; at 1.2 µM): -23% | growth inhibition ([3]; at 3.7 µM): -11% | growth inhibition ([3]; at 11.0 µM): 54% | growth inhibition ([3]; at 33.0 µM): 84% (active) | growth inhibition ([3]; at 100.0 µM): 90% (active) | growth inhibition ([4]; at 1.2 µM): 91% (active) | growth inhibition ([4]; at 3.7 µM): 94% (active) | growth inhibition [4, 15]: 16% | growth inhibition ([4]; at 11.0 µM): 96% (active) | growth inhibition ([4]; at 33.0 µM): 98% (active) | growth inhibition [4, 16]: 99% (active) | growth inhibition ([4]; at 50.0 µM): 78.6% (active) | growth inhibition ([4]; at 100.0 µM): 98% (active) | growth inhibition ([5]; at 1.2 µM): 94% (active) | growth inhibition ([5]; at 3.7 µM): 97% (active) | growth inhibition [5, 15]: 81% (active) | growth inhibition ([5]; at 11.0 µM): 98% (active) | growth inhibition ([5]; at 33.0 µM): 99% (active) | growth inhibition [5, 16]: 97% (active) | growth inhibition ([5]; at 50.0 µM): 86.7% (active) | growth inhibition ([5]; at 100.0 µM): 99% (active) | growth inhibition [6, 15]: 44% | growth inhibition [6, 16]: 97% (active) | growth inhibition ([6]; at 50.0 µM): 91.3% (active) | growth inhibition ([7]; at 1.2 µM): 81% (active) | growth inhibition ([7]; at 3.7 µM): 92% (active) | growth inhibition ([7]; at 11.0 µM): 97% (active) | growth inhibition ([7]; at 33.0 µM): 98% (active) | growth inhibition ([7]; at 100.0 µM): 98% (active) | growth inhibition [8, 15]: 9% | growth inhibition [8, 16]: 97% (active) | growth inhibition ([8]; at 50.0 µM): 90.7% (active) | growth inhibition ([9]; at 1.2 µM): 56% | growth inhibition ([9]; at 3.7 µM): 91% (active) | growth inhibition [9, 15]: 56% | growth inhibition ([9]; at 11.0 µM): 97% (active) | growth inhibition ([9]; at 33.0 µM): 98% (active) | growth inhibition [9, 16]: 99% (active) | growth inhibition ([9]; at 50.0 µM): 91% (active) | growth inhibition ([9]; at 100.0 µM): 98% (active) | growth inhibition ([10]; at 1.2 µM): 89% (active) | growth inhibition ([10]; at 3.7 µM): 93% (active) | growth inhibition ([10]; at 11.0 µM): 97% (active) | growth inhibition ([10]; at 33.0 µM): 98% (active) | growth inhibition ([10]; at 100.0 µM): 99% (active) | growth inhibition ([11]; at 1.2 µM): 91% (active) | growth inhibition ([11]; at 3.7 µM): 95% (active) | growth inhibition ([11]; at 11.0 µM): 98% (active) | growth inhibition ([11]; at 33.0 µM): 98% (active) | growth inhibition ([11]; at 100.0 µM): 99% (active) | growth inhibition ([12]; at 1.2 µM): 97% (active) | growth inhibition ([12]; at 3.7 µM): 98% (active) | growth inhibition ([12]; at 11.0 µM): 99% (active) | growth inhibition ([12]; at 33.0 µM): 99% (active) | growth inhibition ([12]; at 100.0 µM): 98% (active) | growth inhibition [13, 15]: 61% | growth inhibition [13, 16]: 99% (active) | growth inhibition ([13]; at 50.0 µM): 92.1% (active)

COC(=O)c1cccc(C)c1C(=O)c1c(C)cc(C)cc1C
growth inhibition ([1]; at 1.2 µM): -1% | growth inhibition ([1]; at 3.7 µM): -1% | growth inhibition ([1]; at 11.0 µM): 4% | growth inhibition ([1]; at 33.0 µM): 28% | growth inhibition ([1]; at 100.0 µM): 77% (active) | growth inhibition ([2]; at 1.2 µM): 0% | growth inhibition ([2]; at 3.7 µM): 1% | growth inhibition ([2]; at 11.0 µM): -2% | growth inhibition ([2]; at 33.0 µM): 5% | growth inhibition ([2]; at 100.0 µM): 53% | growth inhibition ([3]; at 1.2 µM): -6% | growth inhibition ([3]; at 3.7 µM): 6% | growth inhibition ([3]; at 11.0 µM): 5% | growth inhibition ([3]; at 33.0 µM): 26% | growth inhibition ([3]; at 100.0 µM): 76% (active) | growth inhibition ([4]; at 1.2 µM): -1% | growth inhibition ([4]; at 3.7 µM): 1% | growth inhibition [4, 15]: -10% | growth inhibition ([4]; at 11.0 µM): 5% | growth inhibition ([4]; at 33.0 µM): 28% | growth inhibition [4, 16]: 52% | growth inhibition ([4]; at 50.0 µM): 15.5% | growth inhibition ([4]; at 100.0 µM): 76% (active) | growth inhibition ([5]; at 1.2 µM): -3% | growth inhibition ([5]; at 3.7 µM): -1% | growth inhibition [5, 15]: 3% | growth inhibition ([5]; at 11.0 µM): 4% | growth inhibition ([5]; at 33.0 µM): 21% | growth inhibition [5, 16]: 59% | growth inhibition ([5]; at 50.0 µM): 22.8% | growth inhibition ([5]; at 100.0 µM): 72% (active) | growth inhibition [6, 15]: -7% | growth inhibition [6, 16]: 25% | growth inhibition ([6]; at 50.0 µM): 25.1% | growth inhibition ([7]; at 1.2 µM): 3% | growth inhibition ([7]; at 3.7 µM): 2% | growth inhibition ([7]; at 11.0 µM): 2% | growth inhibition ([7]; at 33.0 µM): 11% | growth inhibition ([7]; at 100.0 µM): 42% | growth inhibition [8, 15]: -25% | growth inhibition [8, 16]: 15% | growth inhibition ([8]; at 50.0 µM): 25.2% | growth inhibition ([9]; at 1.2 µM): 0% | growth inhibition ([9]; at 3.7 µM): -2% | growth inhibition [9, 15]: 9% | growth inhibition ([9]; at 11.0 µM): -3% | growth inhibition ([9]; at 33.0 µM): 4% | growth inhibition [9, 16]: 22% | growth inhibition ([9]; at 50.0 µM): 16.8% | growth inhibition ([9]; at 100.0 µM): 62% | growth inhibition ([10]; at 1.2 µM): -3% | growth inhibition ([10]; at 3.7 µM): -3% | growth inhibition ([10]; at 11.0 µM): -4% | growth inhibition ([10]; at 33.0 µM): 9% | growth inhibition ([10]; at 100.0 µM): 50% | growth inhibition ([11]; at 1.2 µM): -1% | growth inhibition ([11]; at 3.7 µM): 2% | growth inhibition ([11]; at 11.0 µM): 6% | growth inhibition ([11]; at 33.0 µM): 19% | growth inhibition ([11]; at 100.0 µM): 59% | growth inhibition ([12]; at 1.2 µM): 1% | growth inhibition ([12]; at 3.7 µM): 3% | growth inhibition ([12]; at 11.0 µM): 7% | growth inhibition ([12]; at 33.0 µM): 25% | growth inhibition ([12]; at 100.0 µM): 65% | growth inhibition [13, 15]: 4% | growth inhibition [13, 16]: 82% (active) | growth inhibition ([13]; at 50.0 µM): 15.7% | growth inhibition ([14]; at 1.2 µM): 4% | growth inhibition ([14]; at 3.7 µM): 7% | growth inhibition ([14]; at 11.0 µM): 10% | growth inhibition ([14]; at 33.0 µM): 28% | growth inhibition ([14]; at 100.0 µM): 67%
